# Experimental data as given in the supplement of paper PMC6089552.
# About 300 (9.4%) of roughly 3,200 compounds showed activity. Many of the other results were omitted from the sample, so actives are more common in it than they were. Unmarked numbers belong to inactive results.
# System: A673/TR/shEF
# Experiment: cell viability (LOESS-normalised, relative to median of negative controls) (log2 ratio); higher = more viable cells (less compound effect), active = hit call of the paper (over 3 MAD below the median)
# Conditions: treatment time: 72 h
# How it was run: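 For three days, A673/TR/shEF Ewing sarcoma cells in 384-well plates (1,500 per well) were treated with library compounds at two or more concentrations or with DMSO controls, after doxycycline had been added or withheld 24 h beforehand to induce EWS-FLI1 shRNA knockdown. Viability was read by CellTiter-Glo luminescence on an Envision reader. The data were LOESS-corrected per plate, divided by the median of negative controls and log2-transformed.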
# [1] = 0.25 µM, library screen: screen1, EWS-FLI1 expression: high (no doxycycline)
# [2] = 0.25 µM, library screen: screen1, EWS-FLI1 expression: low (doxycycline-induced shRNA knockdown)
# [3] = 2.5 µM, library screen: screen1, EWS-FLI1 expression: high (no doxycycline)
# [4] = 2.5 µM, library screen: screen1, EWS-FLI1 expression: low (doxycycline-induced shRNA knockdown)
# [5] = 0.025 µM, library screen: screen1, EWS-FLI1 expression: high (no doxycycline)
# [6] = 0.025 µM, library screen: screen1, EWS-FLI1 expression: low (doxycycline-induced shRNA knockdown)
# [7] = 0.103 µM, library screen: screen3, EWS-FLI1 expression: high (no doxycycline)
# [8] = 0.103 µM, library screen: screen3, EWS-FLI1 expression: low (doxycycline-induced shRNA knockdown)
# [9] = 0.25 µM, library screen: screen2, EWS-FLI1 expression: high (no doxycycline)
# [10] = 0.25 µM, library screen: screen2, EWS-FLI1 expression: low (doxycycline-induced shRNA knockdown)
# [11] = 0.308 µM, library screen: screen3, EWS-FLI1 expression: high (no doxycycline)
# [12] = 0.308 µM, library screen: screen3, EWS-FLI1 expression: low (doxycycline-induced shRNA knockdown)
# [13] = 0.926 µM, library screen: screen3, EWS-FLI1 expression: high (no doxycycline)
# [14] = 0.926 µM, library screen: screen3, EWS-FLI1 expression: low (doxycycline-induced shRNA knockdown)
# [15] = 2.5 µM, library screen: screen2, EWS-FLI1 expression: high (no doxycycline)
# [16] = 2.5 µM, library screen: screen2, EWS-FLI1 expression: low (doxycycline-induced shRNA knockdown)
# [17] = 2.8 µM, library screen: screen3, EWS-FLI1 expression: high (no doxycycline)
# [18] = 2.8 µM, library screen: screen3, EWS-FLI1 expression: low (doxycycline-induced shRNA knockdown)
# [19] = 8.3 µM, library screen: screen3, EWS-FLI1 expression: high (no doxycycline)
# [20] = 8.3 µM, library screen: screen3, EWS-FLI1 expression: low (doxycycline-induced shRNA knockdown)
# [21] = 25 µM, library screen: screen1, EWS-FLI1 expression: high (no doxycycline)
# [22] = 25 µM, library screen: screen1, EWS-FLI1 expression: low (doxycycline-induced shRNA knockdown)
# [23] = 25 µM, library screen: screen3, EWS-FLI1 expression: high (no doxycycline)
# [24] = 25 µM, library screen: screen3, EWS-FLI1 expression: low (doxycycline-induced shRNA knockdown)
smiles,measurement,setting,value
C=C1[C@@H]([C@@]2(C)C=CC(=O)C(C)(C)[C@@H]2CC(=O)OC)CC[C@@]2(C)C(c3ccoc3)OC(=O)[C@H]3O[C@]132 (stereo partly drawn),cell viability (log2),[1],0.109
same,cell viability (log2),[2],0.0181
same,cell viability (log2),[3],0.0641
same,cell viability (log2),[4],0.0727
CC(=O)O[C@@H]1CC2C(C)(C)[C@H](O)C[C@H](O)[C@]2(C)C2CC[C@@]3(C)[C@H](c4ccoc4)OC(=O)[C@H]4O[C@]43[C@@]21C (stereo partly drawn),cell viability (log2),[1],0.0571
same,cell viability (log2),[2],0.106
same,cell viability (log2),[3],0.13
same,cell viability (log2),[4],0.11
O[C@H]1[C@H]2c3cc4c(cc3CN3CCC(=C[C@@H]1O)[C@H]23)OCO4,cell viability (log2),[1],0.0121
same,cell viability (log2),[2],0.0722
same,cell viability (log2),[3],0.0564
same,cell viability (log2),[4],-0.019
CO[C@H]1C=C[C@@]23c4cc5c(cc4CN(C[C@@H]2O)[C@H]3C1)OCO5,cell viability (log2),[1],0.0568
same,cell viability (log2),[2],0.0269
same,cell viability (log2),[3],-0.415 (active)
same,cell viability (log2),[4],-0.623 (active)
CSc1ccc(CN2CCN(Cc3ccco3)CC2)cc1,cell viability (log2),[1],0.0257
same,cell viability (log2),[2],0.0474
same,cell viability (log2),[3],0.00049
same,cell viability (log2),[4],0.109
CC[C@H](CO)Nc1nc(NCc2ccccc2)c2ncn(C(C)C)c2n1,cell viability (log2),[5],0.0954
same,cell viability (log2),[6],0.0682
same,cell viability (log2),[7],0.0283
same,cell viability (log2),[8],-0.038
same,cell viability (log2),[1],0.0519
same,cell viability (log2),[2],0.0253
same,cell viability (log2),[9],0.213
same,cell viability (log2),[10],0.0581
same,cell viability (log2),[11],0.0653
same,cell viability (log2),[12],0.0646
same,cell viability (log2),[13],-0.0162
same,cell viability (log2),[14],0.042
same,cell viability (log2),[3],0.0221
same,cell viability (log2),[4],0.0445
same,cell viability (log2),[15],-0.591 (active)
same,cell viability (log2),[16],-0.646 (active)
same,cell viability (log2),[17],0.0824
same,cell viability (log2),[18],-0.0161
same,cell viability (log2),[19],0.118
same,cell viability (log2),[20],0.0527
same,cell viability (log2),[21],-0.0359
same,cell viability (log2),[22],0.0272
same,cell viability (log2),[23],0.0337
same,cell viability (log2),[24],0.0206
CC(C)n1cnc2c(NCc3ccccc3)nc(NCCO)nc21,cell viability (log2),[5],0.171
same,cell viability (log2),[6],-0.0915
same,cell viability (log2),[1],0.129
same,cell viability (log2),[2],-0.0331
same,cell viability (log2),[9],0.226
same,cell viability (log2),[10],0.0704
same,cell viability (log2),[3],-0.011
same,cell viability (log2),[4],0.0676
same,cell viability (log2),[15],0.247
same,cell viability (log2),[16],0.0622
same,cell viability (log2),[21],-0.0635
same,cell viability (log2),[22],0.0737
Cn1cnc2c(NCc3ccccc3)nc(NCCO)nc21,cell viability (log2),[5],0.0452
same,cell viability (log2),[6],0.063
same,cell viability (log2),[1],0.0867
same,cell viability (log2),[2],0.0323
same,cell viability (log2),[9],0.272
same,cell viability (log2),[10],0.106
same,cell viability (log2),[3],0.0349
same,cell viability (log2),[4],0.0403
same,cell viability (log2),[15],0.208
same,cell viability (log2),[16],0.113
same,cell viability (log2),[21],0.00929
same,cell viability (log2),[22],0.0531
CN1C(=O)CCC1c1cccnc1 (stereo not drawn),cell viability (log2),[9],0.264
same,cell viability (log2),[10],0.181
same,cell viability (log2),[15],0.161
same,cell viability (log2),[16],0.0586
CN[C@H](Cc1ccccc1)C(=O)N1CCC[C@H]1C(=O)N[C@@H](Cc1c[nH]c2ccccc12)C(=O)C(F)(F)C(F)(F)F,cell viability (log2),[9],0.168
same,cell viability (log2),[10],0.0679
same,cell viability (log2),[15],0.0864
same,cell viability (log2),[16],0.0322
C[C@H](CCC(=O)O)[C@H]1CC[C@H]2[C@@H]3C[C@H](O)C4C[C@H](O)CC[C@]4(C)[C@H]3CC[C@]12C (stereo partly drawn),cell viability (log2),[1],0.0369
same,cell viability (log2),[2],-0.0168
same,cell viability (log2),[3],0.0626
same,cell viability (log2),[4],-0.0216
CO[C@H]1C[C@@H]2CC[C@@H](C)[C@@](O)(O2)C(=O)C(=O)N2CCCC[C@H]2C(=O)O[C@H]([C@H](C)C[C@@H]2CC[C@@H](OC(=O)C(C)(CO)CO)[C@H](OC)C2)CC(=O)[C@H](C)/C=C(\C)[C@@H](O)[C@@H](OC)C(=O)[C@H](C)C[C@H](C)/C=C/C=C/C=C/1C,cell viability (log2),[7],-0.862 (active)
same,cell viability (log2),[8],-0.712 (active)
same,cell viability (log2),[11],-0.972 (active)
same,cell viability (log2),[12],-0.713 (active)
same,cell viability (log2),[13],-0.859 (active)
same,cell viability (log2),[14],-0.683 (active)
same,cell viability (log2),[17],-0.839 (active)
same,cell viability (log2),[18],-0.886 (active)
same,cell viability (log2),[19],-0.828 (active)
same,cell viability (log2),[20],-0.678 (active)
same,cell viability (log2),[23],-0.905 (active)
same,cell viability (log2),[24],-0.717 (active)
CO[C@H]1CC2CC[C@@H](C)[C@@](O)(O2)C(=O)C(=O)N2CCCC[C@H]2C(=O)O[C@H]([C@H](C)C[C@@H]2CC[C@@H](OP(C)(C)=O)[C@H](OC)C2)CC(=O)[C@H](C)/C=C(\C)[C@@H](O)[C@@H](OC)C(=O)[C@H](C)C[C@H](C)/C=C/C=C/C=C/1C,cell viability (log2),[7],-0.93 (active)
same,cell viability (log2),[8],-0.714 (active)
same,cell viability (log2),[11],-0.852 (active)
same,cell viability (log2),[12],-0.724 (active)
same,cell viability (log2),[13],-0.888 (active)
same,cell viability (log2),[14],-0.755 (active)
same,cell viability (log2),[17],-0.837 (active)
same,cell viability (log2),[18],-0.688 (active)
same,cell viability (log2),[19],-0.983 (active)
same,cell viability (log2),[20],-0.734 (active)
same,cell viability (log2),[23],-1.05 (active)
same,cell viability (log2),[24],-0.738 (active)
CO[C@H]1C[C@@H]2CC[C@@H](C)[C@@](O)(O2)C(=O)C(=O)N2CCCC[C@H]2C(=O)O[C@H]([C@H](C)C[C@@H]2CC[C@@H](OCCO)[C@H](OC)C2)CC(=O)[C@H](C)/C=C(\C)[C@@H](O)[C@@H](OC)C(=O)[C@H](C)C[C@H](C)/C=C/C=C/C=C/1C,cell viability (log2),[7],-0.823 (active)
same,cell viability (log2),[8],-0.667 (active)
same,cell viability (log2),[11],-0.931 (active)
same,cell viability (log2),[12],-0.779 (active)
same,cell viability (log2),[13],-0.921 (active)
same,cell viability (log2),[14],-0.761 (active)
same,cell viability (log2),[17],-0.899 (active)
same,cell viability (log2),[18],-0.779 (active)
same,cell viability (log2),[19],-1.09 (active)
same,cell viability (log2),[20],-0.731 (active)
same,cell viability (log2),[23],-0.943 (active)
same,cell viability (log2),[24],-0.733 (active)
CO[C@H]1C[C@@H]2CC[C@@H](C)[C@@](O)(O2)C(=O)C(=O)N2CCCC[C@H]2C(=O)O[C@H]([C@H](C)C[C@@H]2CC[C@@H](O)[C@H](OC)C2)CC(=O)[C@H](C)/C=C(\C)[C@@H](O)[C@@H](OC)C(=O)[C@H](C)C[C@H](C)/C=C/C=C/C=C/1C,cell viability (log2),[7],-0.737 (active)
same,cell viability (log2),[8],-0.644 (active)
same,cell viability (log2),[11],-0.758 (active)
same,cell viability (log2),[12],-0.612 (active)
same,cell viability (log2),[13],-0.692 (active)
same,cell viability (log2),[14],-0.65 (active)
same,cell viability (log2),[17],-0.692 (active)
same,cell viability (log2),[18],-0.756 (active)
same,cell viability (log2),[19],-0.726 (active)
same,cell viability (log2),[20],-0.651 (active)
same,cell viability (log2),[23],-0.719 (active)
same,cell viability (log2),[24],-0.63 (active)
